TLR9-MyD88 inh = TLR9-MyD88 interaction inhibition | Q9NR96+Q99836 | CHO BLA complementation TLR9-MyD88, CCF4 FRET ratio | inhibition, % at 4.98 µM | 0.21% of 340,000 active | AID 504734;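 active = inhibition above the mean over all tested compounds plus 3 SD, cut at about 21% in these data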
TLR4-MyD88 BLA = blocks binding of human TLR4 to MyD88 | O00206+Q99836 | HeLa CL3-4 TLR4/MyD88 BLA complementation, FRET ratio | inhibition, % at 8.4 µM | 0.18% of 200,000 active | AID 861; in the data active = inhibition above about 25%
NOD2 RIPK2 PPI = inhibitors of human NOD2-RIPK2 interaction; CHO BLA complementation NOD2-RIPK2, CCF4 ratio; inhibition, % at 4.98 µM; 0.38% of 360,000 active; in the data active = inhibition above about 21%
ABHD5-PLIN5 inh = ABHD5-PLIN5 protein interaction inhibition. 0.78% of 360,000 active. Split G. princeps luciferase complementation, luminescence, 4 h. Q00G26+Q8WTS1. inhibition, % at 4 µM;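 active = inhibition above the mean inhibition across every tested compound plus 3 SD, cut at about 22% in these data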
ABHD5-PLIN5 conf = ABHD5-PLIN5 interaction inhibition, confirmed | 67% of 2,200 active | biochemical ABHD5-PLIN5 interaction, luminescence | shares compounds with ABHD5-PLIN5 inh | inhibition, % at 4 µM | AID 651612; in the data active = inhibition above about 23%
HNF4 split-luc = HNF4 split-luciferase signal hit, counter-screen; HNF4 dimerization, luminescence, biochemical; shares compounds with ABHD5-PLIN5 inh; 77% of 2,200 active; inhibition, % at 4 µM;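 active = mean inhibition across replicate wells exceeding the computed hit threshold, cut at about 13% in these data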;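 note: light from luciferase halves that rejoin when HNF4 fusion proteins dimerize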
Numbers stand for hits; – = inactive; · = no result given. Shown are actives, neighbours in structure and some others; about 1.2% of the full set was active somewhere.

SMILES	TLR9-MyD88 inh	TLR4-MyD88 BLA	NOD2 RIPK2 PPI	ABHD5-PLIN5 inh	ABHD5-PLIN5 conf	HNF4 split-luc
CNc1cncc(-c2ccoc2)n1	·	·	–	–	·	·
CCOC(=O)C(C(=O)OCC)C1OC(=O)c2cc3c(cc21)C(=O)OC3C(C(=O)OCC)C(=O)OCC (stereo not drawn)	–	–	–	31.7	42.1	28.0
COc1ccc(NC(=O)CSc2nc3nc(C)cc(C)c3c(=O)[nH]2)cc1OC	–	·	–	–	·	·
CC1=NN(C(=S)Nc2ccccc2)C(c2ccccc2)C1 (stereo not drawn)	–	–	–	–	·	·
COc1cc(/C=C2/CC/C(=C/c3ccc(O)c(OC)c3)C2=O)ccc1O	–	·	–	24.0	25.7	32.1
CCCCCCn1c(=O)n2n(c1=O)[C@@H]1CN(S(=O)(=O)c3ccc(C)cc3)C[C@]1(O)[C@@H](OC(=O)NCc1ccccc1)C2	–	·	–	–	·	·
O=C(c1cc(-c2ccccc2)n[nH]1)N1CCc2c([nH]c3ccccc23)C1c1ccccn1 (stereo not drawn)	–	–	–	–	·	·
CC1(C)CC(=O)C(=Cc2cn(CCC#N)nc2-c2ccc(F)cc2)C(=O)C1	–	–	–	23.1	44.9	37.7
ON=Cc1ccnc2ccccc12	–	·	–	–	·	·
CC1(C(=O)Nc2cccc(Oc3ccccc3)c2)CCN1Cc1ccccc1OC(F)F (stereo not drawn)	·	·	–	–	·	·
Cc1ccc(C)c(C(=O)CCC(=O)Nc2ccc(N3CCN(C)CC3)cc2C)c1	–	·	–	–	·	·
CCN1C/C(=C/c2ccc(OC)c(O)c2)C(=O)/C(=C/c2ccc(OC)c(O)c2)C1	–	–	–	42.1	51.2	30.2
Cc1ccc(Cl)cc1-n1c(=O)cc(N2CCN(C(=O)c3ccco3)CC2)[nH]c1=O	–	–	–	23.2	–	–
O=c1c(-c2ccco2)nc2ccccc2n1C(CCc1ccccc1)c1nc2ccccc2[nH]1 (stereo not drawn)	·	·	–	72	55	–
CCCCCCN1C[C@@H](O)[C@H](n2cc(COC(=O)c3ccccc3)nn2)C[C@@H]1c1ccccc1	–	·	–	–	·	·
O=c1[nH]c2ccccc2c(O)c1-[n+]1ccccc1	–	·	–	–	·	·
CN1CCN(c2ccc(S(=O)(=O)N3CCCCC3)cc2NC(=O)COc2cccc(Cl)c2)CC1	–	·	–	–	·	·
CCOC(=O)Cn1cc(/C=C/[N+](=O)[O-])c2ccccc21	–	–	–	–	·	·
O=C1COc2ccc(C(=O)COC(=O)c3ncc(Cl)c(Cl)c3Cl)cc2N1	–	·	–	–	·	·
Cc1cc(C)c2cc(C#N)c(SCC(=O)NCc3ccco3)nc2c1	–	–	–	34.9	66.4	73.5
Cc1ccc(NC(=O)C2(C)CCN2Cc2ccccc2OC(F)F)cc1 (stereo not drawn)	·	·	–	–	·	·
O=C(/C=C/c1ccnc2ccccc12)c1cccs1	–	–	–	63.0	91.7	91.8
CCN1CCN(c2cc(N3CCc4ccccc4C3)c(F)cc2[N+](=O)[O-])CC1	–	–	–	26	–	–
Cc1ccc(C2=NN=C(NC(=O)CSc3nncn3C)SC2)cc1	–	–	–	45	70	102
CCOC(=O)C1CCCN(C(=O)c2cc(Nc3ccc(OC)c(OC)c3)nc3ccccc23)C1 (stereo not drawn)	–	–	–	29	45	–
SMILES	TLR9-MyD88 inh	TLR4-MyD88 BLA	NOD2 RIPK2 PPI	ABHD5-PLIN5 inh	ABHD5-PLIN5 conf	HNF4 split-luc
CCOc1cc(CNCCO)cc(Br)c1OCc1ccc(Cl)cc1	–	–	–	25.3	–	–
O=C(/C(=C/O)N=Nc1ccc(Cl)cc1)c1ccncc1	–	–	–	38	38	–
Cc1cc(=O)oc2c3c(cc(OCC(=O)NCC4CCC(C(=O)O)CC4)c12)OC(C)(C)CC3 (stereo not drawn)	–	·	–	–	·	·
O=C(CSc1nc(=O)n2ccccc2n1)OCc1ccccc1	–	·	–	–	·	·
CCC(c1nc2ccccc2[nH]1)n1c(=O)c(-c2ccco2)nc2ccccc21 (stereo not drawn)	·	·	–	37	59	23
Cc1ccc(/C=C/C(=O)NC2CCCCCCC2)o1	–	–	–	50.2	54.6	70.8
Cc1ccc(NC(=O)CN2C(=O)S/C(=C\c3ccc(-c4cccc(C(=O)O)c4C)o3)C2=O)cc1	·	–	·	·	·	·
Cc1ccc([C@H]2C[C@H](n3cc(C4CC4)nn3)[C@@H](O)CN2C(=O)c2cccs2)cc1	–	·	–	–	·	·

Screening data (PubChem BioAssay)
